# Measurements as given in PubChem BioAssay (EPA / NIEHS).
# Activity calls are given as the source filed them. How the source made its calls: active means hit-call score of the fitted dose curve at least 0.9, where 1 is the maximum; inactive means score below 0.9.
# Assay: CEETOX_H295R_PROG_noMTC: CeeTox H295R High-throughput Steroidogenesis Assay for Progesterone (PROG), maximum tolerated concentration (MTC) filtered results only (AID 2283920)
# Conditions: actives raise or lower the signal
# Procedure, shortened: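 Progesterone synthesis in the human adrenal line H295R is measured by HPLC-MS/MS after 48 h chemical exposure following 48 h forskolin (10 uM) stimulation. Activity in either direction is fitted relative to DMSO.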
row,Structure (SMILES),outcome
1,CCCCC(CC)COC(=O)c1ccc(C(=O)OCC(CC)CCCC)cc1 (stereo not drawn),inactive
2,CC(C)=CCC/C(C)=C\CO,inactive
3,O=C(NS(=O)(=O)/C=C/c1ccccc1)c1ccc(F)cc1Cl,inactive
